From PubChem BioAssay (EPA / NIEHS)
Results filed as inconclusive are left out. The source made the active and inactive calls. Rule for the calls, unless noted: active = hit-call score of the fitted dose curve at least 0.9, where 1 is the maximum; inactive = score below 0.9.

How the values were obtained:
[1] = molecular target: Retinoic acid receptor RXR-alpha (Homo sapiens) (UniProt P19793); assay: ATG_RXRa_TRANS: Attagene TRANS-FACTORIAL HepG2 Assay for human Retinoid X Receptor alpha (RXRa) (AID 2283012; active = hit-call score of the fitted dose curve at least 0.9, where 1 is the maximum)
Outline: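 Measures exogenous chimeric NR-GAL4 activity in transfected HepG2 liver cells after 24 h of dosing. Induced reporter mRNA was detected by RT-PCR with capillary electrophoresis, and gain of signal was analysed against DMSO.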

[2] = read-out: E-selectin (Homo sapiens) (UniProt P16581); assay: BSK_3C_Eselectin: BioMAP Diversity Plus: 3C Assay for Eselectin Biomarker Activity (AID 2283015); details: primary human endothelial cells (HUVEC); actives raise or lower the signal
Outline: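 HUVEC, 3C stimulation; compound exposure 24 h; E-selectin by ELISA; gain- or loss-of-signal fitted bidirectionally vs DMSO baseline.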

[3] = read-out: Interleukin-1 alpha (IL1a), IL1A (gene 3552); assay: BSK_BE3C_IL1a: BioMAP Diversity Plus: BE3C Assay for Interleukin-1 alpha (IL1a) Biomarker Activity (AID 2283016); details: primary human bronchial epithelial cells; actives raise or lower the signal
Outline: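 Signal from IL-1a ELISA, taken 24 h after chemical dosing of human bronchial epithelial cells, is compared with DMSO as baseline using bidirectional curve fitting.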

[4] = read-out: Monocyte Chemoattractant Protein-1 (MCP1), CCL2 (gene 6347); assay: BSK_4H_MCP1: BioMAP Diversity Plus: 4H Assay for Monocyte Chemoattractant Protein-1 (MCP1) Biomarker Activity (AID 2283018); details: primary human endothelial cells (HUVEC); actives raise or lower the signal
Outline: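 Endothelial cells from umbilical vein were treated with test chemical, then after 24 h MCP-1 levels were quantified by ELISA; endpoint values came from bidirectional fitting with DMSO as baseline of activity.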

[5] = read-out: Human Leukocyte Antigen - DR isotype (HLADR), HLA-DRA (gene 3122); assay: BSK_3C_HLADR: BioMAP Diversity Plus: 3C Assay for Human Leukocyte Antigen - DR isotype (HLADR) Biomarker Activity (AID 2283019); details: primary human endothelial cells (HUVEC); actives raise or lower the signal
Outline: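 HUVEC, 3C stimulation, 24 h post-dose; HLA-DR by ELISA; bidirectional curve fit vs DMSO baseline; gain or loss of signal scored.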

[6] = read-out: Monokine induced gamma interferon (MIG), CXCL9 (gene 4283); assay: BSK_3C_MIG: BioMAP Diversity Plus: 3C Assay for Monokine induced gamma interferon (MIG) Biomarker Activity (AID 2283021); details: primary human endothelial cells (HUVEC); actives raise or lower the signal;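 for AC50: MIG protein level measured by immunoassay in the treated endothelial cultures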
Outline: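 Endothelial primary cells (human umbilical vein) are dosed with test chemical in the 3C system. MIG levels are measured by ELISA at 24 h and fitted in both directions relative to DMSO.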

[7] = molecular target: human Vitamin D Receptor (VDR), VDR (gene 7421) (UniProt P11473); assay: ATG_VDR_TRANS: Attagene TRANS-FACTORIAL HepG2 Assay for human Vitamin D Receptor (VDR) (AID 2283022; active = hit-call score of the fitted dose curve at least 0.9, where 1 is the maximum)
Outline: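 RT-PCR/capillary electrophoresis read-out of reporter mRNA induction in transiently transfected HepG2; 24 h dosing; chimeric NR-Gal4 (TRANS format); gain-of-signal fit against DMSO baseline.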

[8] = BSK_3C_SRB: Viability Assessment in the BioMAP Diversity Plus: 3C Assay (AID 2283023); details: primary human endothelial cells (HUVEC);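 note: fitted both ways against DMSO so a hit may be signal rise or drop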
Outline: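 HUVEC, 24 h post-dose; 10% TCA fix, 0.1% SRB stain, A560 nm. Bidirectional curve fit vs DMSO negative control.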

[9] = read-out: Matrix Metallopeptidase 1 (MMP1), MMP1 (gene 4312); assay: BSK_BE3C_MMP1: BioMAP Diversity Plus: BE3C Assay for Matrix Metallopeptidase 1 (MMP1) Biomarker Activity (AID 2283024); details: primary human bronchial epithelial cells; actives raise or lower the signal
Outline: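 MMP1 signal, measured by ELISA after a 24 h chemical exposure of human primary bronchial epithelial cells, is analysed with bidirectional fitting using DMSO as negative control.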

[10] = BSK_3C_Vis: BioMAP Diversity Plus: 3C Assay for Morphology Visualization (AID 2283025); details: primary human endothelial cells (HUVEC);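 note: fitted both ways so gain or loss versus DMSO counts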
Outline: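 Morphology read by light microscopy serves as a background control for the multiplexed 3C assay in human umbilical vein endothelial cells, taken 24 h after dosing, with DMSO as the negative control and bidirectional curve fitting.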

[11] = read-out: Pselectin, SELP (gene 6403); assay: BSK_4H_Pselectin: BioMAP Diversity Plus: 4H Assay for Pselectin Biomarker Activity (AID 2283026); details: primary human endothelial cells (HUVEC); actives raise or lower the signal
Outline: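 Endothelial primary cells (human umbilical vein) are dosed, incubated 24 h, and assayed for surface P-selectin by ELISA; responses in either direction are fitted relative to the DMSO negative control.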

[12] = BSK_4H_SRB: Viability Assessment in the BioMAP Diversity Plus: 4H Assay (AID 2283027); details: primary human endothelial cells (HUVEC);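 note: cells exposed to compound for 24 h before staining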;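 for AC50: curves fitted both ways versus DMSO so AC50 may be loss or gain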
Outline: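 Cytotoxicity readout: sulforhodamine B (0.1%) staining of total protein after 10% TCA fixation, measured at 560 nm in human umbilical vein endothelium at 24 h. DMSO set the baseline; fitting was bidirectional.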

[13] = BSK_BE3C_SRB: Viability Assessment in the BioMAP Diversity Plus: BE3C Assay (AID 2283028); details: primary human bronchial epithelial cells;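 for AC50: fitted both ways so AC50 may mark signal gain or loss versus DMSO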
Outline: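 Primary human bronchial epithelium; chemical dosing, 24 h; 10% TCA fix, 0.1% SRB stain, A560; bidirectional fit vs DMSO baseline.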

[14] = read-out: Thrombomodulin, THBD (gene 7056); assay: BSK_3C_Thrombomodulin: BioMAP Diversity Plus: 3C Assay for Thrombomodulin Biomarker Activity (AID 2283029); details: primary human endothelial cells (HUVEC); actives raise or lower the signal
Outline: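 Endothelial cells from umbilical vein are dosed with test chemical and incubated 24 h. Thrombomodulin is then quantified by ELISA, with DMSO serving as negative control and activity baseline.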

[15] = read-out: Urokinase-type plasminogen activator receptor (uPAR), PLAUR (gene 5329); assay: BSK_4H_uPAR: BioMAP Diversity Plus: 4H Assay for Urokinase-type plasminogen activator receptor (uPAR) Biomarker Activity (AID 2283030); details: primary human endothelial cells (HUVEC); actives raise or lower the signal
Outline: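 HUVEC, 24 h post-dose; uPAR by ELISA; bidirectional fit vs DMSO baseline.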

[16] = molecular target: human Retinoid X Receptor beta (RXRb), RXRB (gene 6257) (UniProt P28702); assay: ATG_RXRb_TRANS: Attagene TRANS-FACTORIAL HepG2 Assay for human Retinoid X Receptor beta (RXRb) (AID 2283013; active = hit-call score of the fitted dose curve at least 0.9, where 1 is the maximum)
Outline: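 Chimeric receptor-Gal4 activity was assessed in transiently transfected human HepG2 cells after 24 h exposure. Transcripts from GAL4-UAS reporters were quantified by fluorescent RT-PCR and capillary electrophoresis, with DMSO as negative control and baseline.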

[17] = molecular target: human Thyroid Receptor alpha (THRa1), THRA (gene 7067) (UniProt P10827); assay: ATG_THRa1_TRANS: Attagene TRANS-FACTORIAL HepG2 Assay for human Thyroid Receptor alpha (THRa1) (AID 2283014; active = hit-call score of the fitted dose curve at least 0.9, where 1 is the maximum)
Outline: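 Transient HepG2 transfection, NR-Gal4 chimera driving GAL4-UAS reporters; 24 h compound exposure; total RNA, oligo(dT) RT, PCR, fluorescent primer extension, capillary electrophoresis. Upward direction vs DMSO control.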

[18] = read-out: Interleukin-8 (IL8), CXCL8 (gene 3576); assay: BSK_3C_IL8: BioMAP Diversity Plus: 3C Assay for Interleukin-8 (IL8) Biomarker Activity (AID 2283020); details: primary human endothelial cells (HUVEC); actives raise or lower the signal
Outline: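 Endothelial primary cells of human umbilical vein origin are dosed with chemical; after 24 h the IL-8 biomarker is measured by ELISA, and concentration–response is fitted in both directions versus DMSO.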

[19] = read-out: Monocyte Chemoattractant Protein-1 (MCP1), CCL2 (gene 6347); assay: BSK_3C_MCP1: BioMAP Diversity Plus: 3C Assay for Monocyte Chemoattractant Protein-1 (MCP1) Biomarker Activity (AID 2283017); details: primary human endothelial cells (HUVEC); actives raise or lower the signal
Outline: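 HUVEC, 3C system; 24 h chemical exposure; MCP-1 by ELISA; bidirectional curve fit vs DMSO baseline.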

Measured: AC50

Retinoic acid receptor RXR-alpha (Homo sapiens), sequence (P19793 whole entry, looked up, the tested form may be a part): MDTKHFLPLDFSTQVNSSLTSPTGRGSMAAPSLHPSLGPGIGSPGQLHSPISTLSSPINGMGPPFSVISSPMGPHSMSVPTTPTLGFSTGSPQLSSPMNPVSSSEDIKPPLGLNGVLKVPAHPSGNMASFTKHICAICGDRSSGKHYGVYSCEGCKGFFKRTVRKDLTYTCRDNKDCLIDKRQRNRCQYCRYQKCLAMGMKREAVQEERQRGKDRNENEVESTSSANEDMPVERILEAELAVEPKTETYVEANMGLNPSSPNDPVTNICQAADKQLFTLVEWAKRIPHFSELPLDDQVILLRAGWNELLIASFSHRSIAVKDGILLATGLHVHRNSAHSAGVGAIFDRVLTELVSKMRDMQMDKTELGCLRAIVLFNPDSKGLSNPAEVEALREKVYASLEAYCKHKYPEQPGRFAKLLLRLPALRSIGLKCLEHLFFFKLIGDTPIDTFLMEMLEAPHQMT
human Retinoid X Receptor beta (RXRb), RXRB (gene 6257), sequence (P28702 whole entry, looked up, the tested form may be a part): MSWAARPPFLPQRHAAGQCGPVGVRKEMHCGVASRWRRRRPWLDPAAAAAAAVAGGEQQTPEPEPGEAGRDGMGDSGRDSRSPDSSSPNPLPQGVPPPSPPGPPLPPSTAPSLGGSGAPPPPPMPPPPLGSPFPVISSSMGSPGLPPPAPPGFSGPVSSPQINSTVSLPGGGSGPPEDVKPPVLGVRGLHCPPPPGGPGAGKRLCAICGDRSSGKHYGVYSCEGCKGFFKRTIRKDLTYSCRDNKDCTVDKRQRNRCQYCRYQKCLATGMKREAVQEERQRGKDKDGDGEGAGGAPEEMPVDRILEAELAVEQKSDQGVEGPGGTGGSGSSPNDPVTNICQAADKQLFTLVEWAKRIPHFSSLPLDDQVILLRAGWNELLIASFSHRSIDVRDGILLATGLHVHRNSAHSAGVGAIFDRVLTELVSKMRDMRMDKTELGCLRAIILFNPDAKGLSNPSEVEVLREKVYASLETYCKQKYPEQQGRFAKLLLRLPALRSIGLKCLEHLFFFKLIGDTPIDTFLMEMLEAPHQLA
E-selectin (Homo sapiens), sequence (P16581 whole entry, looked up): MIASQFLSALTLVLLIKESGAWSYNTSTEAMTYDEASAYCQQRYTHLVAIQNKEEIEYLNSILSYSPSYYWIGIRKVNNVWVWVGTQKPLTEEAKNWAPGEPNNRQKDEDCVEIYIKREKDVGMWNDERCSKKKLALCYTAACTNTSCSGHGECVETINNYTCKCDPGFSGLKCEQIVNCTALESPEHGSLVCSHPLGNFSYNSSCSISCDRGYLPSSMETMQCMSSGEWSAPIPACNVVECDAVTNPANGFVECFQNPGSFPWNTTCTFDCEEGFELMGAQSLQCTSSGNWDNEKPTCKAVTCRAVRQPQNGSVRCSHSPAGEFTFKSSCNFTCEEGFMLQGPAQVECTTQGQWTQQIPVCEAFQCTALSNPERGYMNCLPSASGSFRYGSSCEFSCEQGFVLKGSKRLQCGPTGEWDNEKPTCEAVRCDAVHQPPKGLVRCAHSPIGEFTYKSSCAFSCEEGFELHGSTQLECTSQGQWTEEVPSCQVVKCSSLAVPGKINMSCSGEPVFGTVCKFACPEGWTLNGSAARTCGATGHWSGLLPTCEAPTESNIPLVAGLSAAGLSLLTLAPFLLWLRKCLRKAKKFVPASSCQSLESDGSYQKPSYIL
human Vitamin D Receptor (VDR), VDR (gene 7421), sequence (P11473 whole entry, looked up, the tested form may be a part): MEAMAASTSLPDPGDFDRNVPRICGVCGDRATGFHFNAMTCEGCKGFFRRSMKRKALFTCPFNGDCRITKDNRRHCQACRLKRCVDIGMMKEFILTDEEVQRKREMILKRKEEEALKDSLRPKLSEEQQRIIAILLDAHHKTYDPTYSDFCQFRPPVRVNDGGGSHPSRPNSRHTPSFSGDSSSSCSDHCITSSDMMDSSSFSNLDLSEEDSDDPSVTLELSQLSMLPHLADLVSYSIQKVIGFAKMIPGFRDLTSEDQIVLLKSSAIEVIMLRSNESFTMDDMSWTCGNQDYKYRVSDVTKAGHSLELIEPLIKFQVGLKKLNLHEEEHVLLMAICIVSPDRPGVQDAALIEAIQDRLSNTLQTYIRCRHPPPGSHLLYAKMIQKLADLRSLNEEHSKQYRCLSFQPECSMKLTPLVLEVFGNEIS
human Thyroid Receptor alpha (THRa1), THRA (gene 7067), sequence (P10827 whole entry, looked up, the tested form may be a part): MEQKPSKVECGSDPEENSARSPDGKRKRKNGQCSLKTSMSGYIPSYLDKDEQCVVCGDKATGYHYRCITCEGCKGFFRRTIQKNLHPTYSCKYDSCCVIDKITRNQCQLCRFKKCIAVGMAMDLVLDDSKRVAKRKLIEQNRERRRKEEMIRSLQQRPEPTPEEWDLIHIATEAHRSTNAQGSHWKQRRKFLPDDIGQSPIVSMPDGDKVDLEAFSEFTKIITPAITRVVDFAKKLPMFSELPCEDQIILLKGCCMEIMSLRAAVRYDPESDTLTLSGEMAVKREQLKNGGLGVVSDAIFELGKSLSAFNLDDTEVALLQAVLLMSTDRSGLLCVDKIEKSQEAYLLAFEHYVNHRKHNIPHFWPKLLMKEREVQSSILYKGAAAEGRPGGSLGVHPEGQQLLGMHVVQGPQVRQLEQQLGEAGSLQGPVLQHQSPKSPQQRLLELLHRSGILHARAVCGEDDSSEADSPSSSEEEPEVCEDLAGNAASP

CCN(Cc1cccnc1)C(=O)c1cccc(Cl)c1[C@]1(C)C(=O)N(Cc2ccc(OC)cc2OC)c2ccc(Cl)cc21
active: [2] 6.76 µM | [5] 8.86 µM | [8] 6.28 µM | [10] 4.34 µM | [11] 4.73 µM | [12] 5.38 µM | [15] 5.48 µM
not listed: [16] | [17] | [18] | [19]
inactive: all other assays above

O=C(Nc1ccc(Cl)cc1)Nc1ccc(Cl)c(Cl)c1
active: [5] 1.68 µM | [18] 1.87 µM | [8] 2.66 µM | [11] 2.6 µM | [12] 2.02 µM | [15] 1.92 µM
not listed: [4] | [7] | [19]
inactive: all other assays above

NC(=O)c1nc(-c2cccc(-c3cc(F)ccc3OCC(F)(F)C(F)(F)F)c2)n[nH]1
inactive: [1] | [7]
active: [2] 34.9 µM | [3] 38.8 µM | [19] 35.3 µM | [4] 29.3 µM | [5] 22.6 µM | [18] 34.4 µM | [6] 41.4 µM | [8] 31.9 µM | [9] 36.5 µM | [10] 42.3 µM | [11] 30.8 µM | [12] 35.2 µM | [13] 34.5 µM | [14] 11.7 µM | [15] 22.6 µM

CCCCCCCCOC(=O)c1cc(O)c(O)c(O)c1
active: [2] 38.8 µM | [3] 33.4 µM | [5] 15.3 µM | [18] 30.8 µM | [6] 39.3 µM | [7] 55 µM | [8] 20 µM | [9] 33.5 µM | [10] 37.5 µM | [11] 17.8 µM | [12] 15.1 µM | [13] 33.6 µM | [15] 37.7 µM
inactive: [1] | [16] | [17] | [14]

O=C=NCCCCCCN=C=O
not listed: [4] | [7] | [17] | [19]
inactive: all other assays above

Oc1ccc2ccccc2c1
not listed: [17] | [19]
inactive: all other assays above

CCCCCc1ccc(N)cc1
active: [5] 14.5 µM | [8] 17.8 µM | [12] 11.7 µM | [15] 7.58 µM
not listed: [19]
inactive: all other assays above

Clc1ccccc1C(c1ccccc1)(c1ccccc1)n1ccnc1
inactive: [1] | [7]
active: [2] 30.8 µM | [3] 7.88 µM | [4] 16.9 µM | [5] 15.7 µM | [6] 34.5 µM | [8] 11.9 µM | [9] 11.8 µM | [10] 14.5 µM | [11] 8.64 µM | [12] 24.9 µM | [13] 8.78 µM | [14] 8.39 µM | [15] 18.3 µM

CCCCCCCCOc1ccc(C(=O)c2ccccc2)c(O)c1
active: [5] 24.7 µM | [8] 28.7 µM | [14] 7.71 µM
not listed: [16] | [18]
inactive: all other assays above

C[C@]12CC[C@@H]3c4ccc(O)cc4CC[C@H]3[C@@H]1CCC2=O
active: [5] 31.7 µM | [9] 3.97 µM
not listed: [4] | [7] | [16] | [17] | [18] | [19]
inactive: all other assays above

CN1C(=O)N(c2ccccc2Br)Cc2cnc(Nc3ccc4c(c3)OCC(CO)O4)nc21 (stereo not drawn)
inactive: [14]
active: [2] 15.2 µM | [3] 2.57 µM | [5] 9 µM | [18] 12.2 µM | [6] 25.3 µM | [8] 20 µM | [9] 7.24 µM | [10] 20.7 µM | [11] 6.75 µM | [12] 2.02 µM | [13] 28.1 µM | [15] 3.51 µM

COc1cccc([C@H](O)C2CCN(CCc3ccc(F)cc3)CC2)c1OC
active: [11] 6.42 µM | [15] 0.228 µM
not listed: [4] | [16] | [17] | [19]
inactive: all other assays above
